Measurements as given in PubChem BioAssay AID2061320 (National Center for Advancing Translational Sciences (NCATS), 2025).
Results filed as inconclusive are left out. Active and inactive are the calls of the source. Calls follow the shape of the dose curve; as a rule, active = well fitted inhibition curve with a large enough effect; inconclusive = small, poorly fitted or top-dose-only effect; inactive = flat fitted curve, though single readings scatter.

Experiment: Identification of antibody-drug conjugate (ADC) payloads which are substrates of ATP-binding cassette drug efflux transporters: ABCG2-H460-MX20 cell line
Settings: H460-MX20 (ABCG2) viability, CellTiter-Glo, 48 h; series mostly up to 28.7 µM
Excerpt: Antibody-drug conjugates (ADCs) feature an antibody recognizing a specific protein joined to a potent toxic payload. Numerous antibody-drug conjugates have received FDA approval; however, clinical resistance arises. Resistance mechanisms include decreased expression or mutation of the antibody target, impaired payload release, or increased expression of ATP-binding cassette (ABC) efflux transporters associated with multidrug resistance. We therefore sought to characterize the interaction of ABC multidrug transporters with ADC payloads. We performed a high-throughput screen with 27 common ADC payloads using cells lines expressing ABC transporters P-glycoprotein (P-gp, encoded by ABCB1) or ABCG2 (encoded by ABCG2). Confirmatory assays were also performed using cells transfected to express P-gp, ABCG2, or MRP1 (encoded by ABCC1). Several commonly used ADC payloads were substrates of P-gp, including calicheamicin gamma1, monomethyl auristatin E, DM1, and DM4. All the pyrrolobenzodiazepines tested - SJG136, SGD-1882, SG2057, and SG3199 - were substrates of P-gp, ABCG2, and MRP1. […] These findings highlight the risk of transporter-mediated resistance with certain ADC payloads and underscore the importance of selecting payloads that evade ABC transporter recognition in future ADC development.
HEK-293 cells were transfected with empty vector (pcDNA) or vector containing the human ABCB1 (MDR-19), ABCG2 (R-5), or ABCC1 gene (MRP1) and were maintained in EMEM with 2 mg/mL G418 added to maintain transporter expression. The HeLa derivative KB-3-1 and the P-gp overexpressing KB-8-5-11 subline were maintained in DMEM; KB-8-5-11 additionally received 100 ng/mL colchicine. H460 parental cells were obtained from the Division of Cancer Treatment and Diagnosis Tumor Repository, National Cancer Institute at Frederick, MD and were cultured in RPMI. The ABCG2 expressing subline H460 MX20 was generated by selecting H460 cells in 20 nM mitoxantrone. Media in all cases was supplemented with 10% FBS and 1% penicillin-streptomycin. We explored 27 common ADC payloads, in two orthogonal, paired cell line sets-a drug selected and transfected set for each transporter--to identify substrates of the ABC transporters P-gp and ABCG2. Compounds were sourced from Levena Biopharma (San Diego, CA), Selleck Chem (Houston, TX), ChemieTek (Indianapolis, IN), or Microsource Discovery Systems (Gaylordsville, CT). Screening was performed as previously described. Briefly, cells were plated at a density of 500 cells/well in 1536 well plates with compounds added using a 1536-head pin tool (Kalypsys, San Diego CA). Cells were incubated with cytotoxic drugs and processed with CellTiter Glo reagent (Promega, Madison, WI) to determine viability after 48 hours. P-gp substrates were identified by comparing compound activity between paired sets of low-expressing (sensitive) and over-expressing (resistant) cell lines.

| Compound | Potency |
| --- | --- |
| CCN[C@H]1CO[C@@H](O[C@H]2[C@H](O[C@H]3C#C/C=C\C#C[C@]4(O)CC(=O)C(NC(=O)OC)=C3/C4=C\CSSSC)O[C@H](C)[C@@H](NO[C@H]3C[C@H](O)[C@H](SC(=O)c4c(C)c(I)c(O[C@@H]5O[C@@H](C)[C@H](O)[C@@H](OC)[C@H]5O)c(OC)c4OC)[C@@H](C)O3)[C@@H]2O)C[C@@H]1OC | 4.2 nM (active) |
| CC(C)(C)OC(=O)Nc1ccc2[nH]c(C(=O)N3C[C@@H](CCl)c4c3cc(O)c3ccccc43)cc2c1 | 10.6 nM (active) |
| COc1cccc2c1C(=O)c1c(O)c3c(c(O)c1C2=O)C[C@@](O)(C(=O)CO)C[C@@H]3O[C@H]1C[C@H](N)[C@H](O)[C@H](C)O1 | 1190 nM (active) |
| CN(C)CCOc1ccc2[nH]c(C(=O)N3C[C@@H](CCl)c4c3cc(O)c3ccccc43)cc2c1 | 0.8 nM (active) |
| CCN(C(C)=O)[C@H]1CO[C@@H](O[C@H]2[C@H](O[C@H]3C#C/C=C\C#C[C@]4(O)CC(=O)C(NC(=O)OC)=C3/C4=C\CSSSC)O[C@H](C)[C@@H](NO[C@H]3C[C@H](O)[C@H](SC(=O)c4c(C)c(I)c(O[C@@H]5O[C@@H](C)[C@H](O)[C@@H](OC)[C@H]5O)c(OC)c4OC)[C@@H](C)O3)[C@@H]2O)C[C@@H]1OC | 15 nM (active) |
| COc1cccc2c1C(=O)c1c(O)c3c(c(O)c1C2=O)C[C@@](O)(C(=O)CO)C[C@@H]3O[C@H]1C[C@H]2[C@H](O[C@@H]3[C@@H](OC)OCCN32)[C@H](C)O1 | 0.2 nM (active) |
| CC[C@H](C)[C@@H]([C@H](N)CC(=O)N1CCC[C@H]1[C@H](OC)[C@@H](C)C(=O)N[C@@H](Cc1ccccc1)c1nccs1)N(C)C(=O)[C@@H](NC(=O)[C@@H](NC)C(C)C)C(C)C | inactive |
| COC(=O)c1cc2c3c(cc(O)c2[nH]1)N(C(=O)c1cc2cc(OC)c(OC)c(OC)c2[nH]1)CC3CCl (stereo not drawn) | 0.7 nM (active) |
